Common to all, as to assay: qHTS profiling for inhibitors of Plasmodium falciparum proliferation (AID 504749); note: nearly all actives have a fitted effect of over 60% in size
Common to all, as to details: P. falciparum in erythrocytes, SYBR Green DNA, 72 h; series mostly up to 28.7 µM

Assay [1] has as its system CP265. Summed up: (§1)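 SYBR Green fluorescence (ex 485 nm, em 535 nm) reports parasite DNA after 72 h compound exposure of infected red cells at 0.3% parasitemia, 2.5% hematocrit; signal normalized to 0.29 uM artemisinin and vehicle wells.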
Assay [2] deals with CP266. The gist of the method: as §1
Assay [3] relates to CP268. The gist of the method:
as §1

In assay [4] the test system is CP269. The gist of the method: as §1
Assay [5] concerns CP286. Summed up: as §1
The subject of assay [6] is CP291. Summed up: as §1
Assay [7] deals with CP297. The gist of the method:
as §1

Assay [8] concerns CP305. The gist of the method:
as §1

In assay [9] the test system is CP315. Summed up: as §1
Assay [10] has as its system CP325. Summed up:
as §1

Assay [11] deals with CP329. Summed up:
as §1

Assay [12] has as its system CP335. Summed up:
as §1

Assay [13] deals with DFO2036. The gist of the method:
as §1

Assay [14] relates to DIV14. The gist of the method: as §1
In assay [15] the test system is DIV17. Summed up:
as §1

Assay [16] concerns DIV30. Summed up: as §1
Assay [17] deals with Dd2. The gist of the method:
as §1

Assay [18] has as its system ECU. The gist of the method:
as §1

The test system of assay [19] is GB4. Summed up: as §1
For assay [20], the system named is FAB9. The gist of the method: as §1

Results filed as inconclusive are left out. Activity calls are given as the source filed them. Calls come from the whole dose curve; as a rule, active = well fitted inhibition curve with a large enough effect; inconclusive = small, poorly fitted or top-dose-only effect; inactive = flat fitted curve, though single readings scatter.

Experimental findings from PubChem BioAssay (NCATS) are described below.
Potency is the fitted concentration of half-maximal effect.

In the case of `CCN(CC)CCNc1ccc(CO)c2sc3ccccc3c(=O)c12`, the Potency in assay [1] is 1580 nM (active); in assay [2] it was 5360 nM (active); in [3], 3380 nM (active); in assay [4], 1900 nM (active); in assay [5], 2000 nM (active); in assay [6], 4780 nM (active). In addition, the Potency was 1690 nM (active) in [7]; 3790 nM (active) in assay [8]; 6010 nM (active) in assay [9]; 4780 nM (active) in [10]; 4780 nM (active) in assay [11]; 1510 nM (active) in assay [12]. The Potency was 447 nM (active) in [13]; 4260 nM (active) in [14]; 2390 nM (active) in [15]; 9530 nM (active) in assay [16]; 2240 nM (active) in [17]; 708 nM (active) in assay [18]. Also, the Potency in assay [19] was 1200 nM (active).
On to `OCc1ccccn1`, for which the Potency result in assay [1], in assay [2], in assay [3], in [4], in [5] and in [6] was “inactive” in each case. Also, the Potency entry in [7], in [8], in assay [9], in assay [10], in [11] and in assay [12] was “inactive” in each case. For the same molecule, the Potency entry in assay [13], in [14], in assay [15], in [16], in assay [17] and in assay [18] was “inactive” each time. Moreover, the Potency entry in [20] and in [19] was “inactive” throughout.
With `CC(=O)Oc1ccc(C)cc1`, the Potency entry in assay [1], in assay [2], in assay [3], in [4], in assay [5] and in assay [6] was “inactive” in each case. Also, the Potency entry in assay [7], in assay [8], in assay [9], in assay [10], in [11] and in [12] was “inactive” each time. For the same molecule, the Potency entry in assay [13], in assay [14], in assay [15], in assay [16], in assay [17] and in [18] was “inactive” each time. In addition, the Potency entry in assay [20] and in assay [19] was “inactive” in each case.
For `FC1(F)C(F)(F)C(F)(F)C2(F)C(F)(F)C(F)(F)C(F)(F)C(F)(F)C2(F)C1(F)F` (stereo unspecified), the Potency result in [1], in [2], in assay [3], in assay [4], in assay [5] and in [6] was “inactive” in each case. Also, the Potency entry in assay [7], in assay [8], in [9], in [10], in assay [11] and in assay [12] was “inactive” in each case. The Potency result in [13], in assay [14], in [15], in [16], in assay [17] and in assay [18] was “inactive” in each case. In addition, the Potency result in assay [20] and in [19] was “inactive” each time.
On to `COc1cc(N)c(Cl)cc1C(=O)NC1CCN(Cc2ccccc2)CC1`, for which the Potency entry in assay [1], in assay [2], in [3], in assay [4], in assay [5] and in [6] was “inactive” each time. In addition, the Potency entry in assay [7], in assay [8], in [9], in assay [10], in assay [11] and in assay [12] was “inactive” in each case. Moreover, the Potency entry in assay [13], in assay [14], in [15], in assay [17], in assay [18] and in [20] was “inactive” each time.
For the molecule `Nc1nc(-c2ccccc2)c(Br)c(=O)[nH]1`, the Potency entry in assay [1], in assay [2], in assay [3], in assay [4], in assay [5] and in assay [6] was “inactive” each time. Also, the Potency result in assay [7], in [8], in assay [9], in assay [10], in [11] and in assay [12] was “inactive” throughout. The Potency entry in assay [13], in assay [14], in assay [15], in [16], in assay [17] and in assay [18] was “inactive” in each case. In addition, the Potency result in assay [20] and in assay [19] was “inactive” each time.
In the case of `Cc1nc(-c2ccc(Cl)cc2)oc1COC(C)(C)C(=O)O`, the Potency entry in assay [1], in assay [2], in assay [3], in assay [4], in assay [5] and in [6] was “inactive” throughout. In addition, the Potency result in assay [7], in assay [8], in assay [9], in assay [10], in [11] and in assay [12] was “inactive” throughout. In addition, the Potency result in [13], in [14], in assay [15], in assay [16], in assay [17] and in assay [18] was “inactive” throughout. For the same molecule, the Potency entry in assay [20] and in [19] was “inactive” in each case.
As for `NCCNC(=O)c1ccc(Cl)cn1`, the Potency result in [1], in assay [2], in [3], in assay [4], in [5] and in assay [6] was “inactive” each time. For the same molecule, the Potency result in assay [7], in [8], in [9], in [10], in [11] and in assay [12] was “inactive” throughout. In addition, the Potency entry in assay [13], in assay [14], in assay [15], in assay [16], in assay [17] and in [18] was “inactive” in each case. Moreover, the Potency result in [20] and in assay [19] was “inactive” in each case.
Consider `Oc1ccccc1C=NCc1ccccc1`, for which the Potency result in assay [1], in assay [2], in assay [3], in [4], in assay [5] and in assay [6] was “inactive” in each case. Also, the Potency result in assay [7], in assay [8], in [9], in assay [10], in assay [11] and in assay [12] was “inactive” in each case. In addition, the Potency entry in assay [13], in [14], in assay [15], in [16], in assay [17] and in assay [18] was “inactive” each time. Moreover, the Potency result in [20] and in assay [19] was “inactive” in each case.
Consider `CCCCC(CC)COC(=O)/C=C/c1ccc(OC)cc1` (stereo unspecified), for which the Potency entry in assay [1], in assay [2], in [3], in [4], in [5] and in assay [6] was “inactive” each time. Also, the Potency entry in assay [7], in [8], in assay [9], in assay [10], in [11] and in assay [12] was “inactive” each time. Further, the Potency result in assay [13], in assay [14], in [15], in assay [16], in assay [17] and in [18] was “inactive” each time. In addition, the Potency result in assay [20] and in assay [19] was “inactive” each time.
Regarding `CC(=O)Nc1ccc(CC(=O)O)cc1`, the Potency result in assay [1], in assay [2], in assay [3], in assay [4], in assay [5] and in assay [6] was “inactive” in each case. For the same molecule, the Potency entry in assay [7], in assay [8], in assay [9], in assay [10], in assay [11] and in assay [12] was “inactive” throughout. Moreover, the Potency entry in [13], in assay [14], in assay [15], in [16], in [17] and in assay [18] was “inactive” throughout. The Potency entry in assay [20] and in [19] was “inactive” in each case.
For `O=c1[nH]c(=O)n([C@H]2C[C@H](O)[C@@H](CO)O2)cc1F`, the Potency result in assay [1], in [2], in assay [3], in assay [4], in [5] and in assay [6] was “inactive” in each case. The Potency entry in [7], in assay [8], in assay [9], in [10], in assay [11] and in assay [12] was “inactive” each time. In addition, the Potency result in assay [13], in [14], in [15], in assay [16], in assay [17] and in assay [18] was “inactive” throughout. The Potency result in assay [20] and in assay [19] was “inactive” each time.
On to `c1ccc(-c2nc[nH]c2-c2ccccc2)cc1`, for which the Potency entry in assay [1], in assay [2], in [3], in assay [4], in assay [5] and in assay [6] was “inactive” throughout. Further, the Potency result in assay [7], in assay [8], in assay [9], in assay [10], in assay [11] and in [12] was “inactive” in each case. Also, the Potency result in assay [13], in assay [14], in assay [15], in assay [16], in assay [17] and in assay [18] was “inactive” throughout. For the same molecule, the Potency entry in [20] and in [19] was “inactive” in each case.
`O=C(O)C1(C(=O)O)CCC1.[NH2-].[NH2-].[Pt+2]`: the Potency entry in assay [1], in assay [2], in assay [3], in [4], in assay [5] and in assay [6] was “inactive” in each case. For the same molecule, the Potency result in [7], in [8], in assay [9], in assay [10], in assay [11] and in [12] was “inactive” throughout. Moreover, the Potency entry in assay [13], in assay [14], in assay [15], in assay [16], in assay [18] and in [20] was “inactive” in each case. For the same molecule, the Potency entry in assay [19] is “inactive”.
